Records with an inconclusive call do not appear. Where a call stands in place of a potency, no number is given. Unmarked numbers belong to inactive results. Calls of active or inactive are those of the source. Calls come from the whole dose curve; as a rule, active = well fitted cell-killing curve with a large enough effect in the repeat runs; inconclusive = weak or mixed curves, or effect the other way; inactive = flat fitted curve, though single readings scatter.

This experiment can be described thus: Human pregnane X receptor (PXR) small molecule agonists, qHTS cell viability counter screen (AID 1346977). Note: nearly all actives have a fitted effect of over 50% in size. The settings on record: PXR-Luc HepG2 viability, CellTiter-Fluor, 24 h; series mostly up to 92.4 µM. From the text: U.S. Tox21 Program National Center for Advancing Translational Sciences [NCATS] NIH Chemical Genomics Center [NCGC] U.S. Environmental Protection Agency [EPA] National Institutes of Environmental Health Sciences [NIEHS] National Toxicology Program [NTP] U.S. Food and Drug Administration [FDA] Tox21 Assay Overview: The human pregnane X receptor (hPXR) regulates the expression of several drug metabolizing enzymes and induction of these proteins is a major mechanism for developing drug resistance in cancer. One such key enzyme catalyzing the drug metabolism is cytochrome P450 3A4 (CYP3A4). Changes in CYP3A4 expression affect drug metabolism, thereby reducing the therapeutic efficacy and altering toxicological response to a drug and which finally causes adverse drug interaction. To screen Tox21 libraries for compounds that activate hPXR-mediated CYP3A4 gene expression, PXR-Luc HepG2 cells were used. Also cytotoxicity of the compounds was tested in parallel by measuring the cell viability using CellTiter-Fluor assay system in the same wells.
Tox21 Assay Protocol Summary: PXR-Luc HepG2 cells were dispensed at 2,000 per well in 5uL of assay medium containing 5% charcoal-stripped FBS into white solid bottom 1536-well plates (Corning Life Sciences, Corning, NY) using a Multidrop Combi (Thermo Scientific, Waltham, MA) dispenser. The assay plates were incubated at 37 C and 5% CO2 for 5hr, and then 23nL of compounds dissolved in DMSO and positive control were transferred using a Pintool station (Wako, San Diego, CA). The assay plates were incubated at 37C and 5% CO2 for 24hr. For cytotoxicity read, after 23hr incubation at 37C, 1uL CellTiter-Fluor reagent (Promega Corporation, Madison, WI) was added to each well of the assay plates using Flying Reagent Dispenser (FRD, Aurora Discovery, San Diego, CA). After 1hr incubation at 37C and 5% CO2, the fluorescence signal was quantified using a ViewLux plate reader (PerkinElmer, Shelton, CT).
Take `NNS(=O)(=O)c1ccc(Oc2ccc(S(=O)(=O)NN)cc2)cc1`: the Potency entry is “inactive”.
On the same count and under the same terms, to `CCOc1ccccc1N` belongs “inactive”; to `CCOC(=O)CS`, “inactive”.
As to `Cc1cc(S(=O)(=O)O)c(N)cc1Cl`, the Potency entry was “inactive”.
On the same count and under the same terms, to `Nc1cccc(S(=O)(=O)O)c1` belongs “inactive”.
Consider `C=CCc1cc(OC)c(O)c(C(=O)NCCO)c1`, for which the Potency entry was “inactive”.
For the compound `CN(C)CCOc1ccccc1Cc1ccccc1`, the Potency result was “inactive”.
Regarding `O=C(CCCl)NCc1ccccc1`, the Potency result was “inactive”.
On to `COC(=O)c1ccc2cc(C(=O)OC)ccc2c1`, for which the activity change, negative = cytotoxicity was 6.1% [at 19 µM].
In the case of `CCCN(CCC)C(=O)C(CCC(=O)O)NC(=O)c1ccccc1` (stereo not given), the Potency entry is “inactive”.
Same read-out and setting: to `CCN1CC(CCN2CCOCC2)C(c2ccccc2)(c2ccccc2)C1=O` (stereo not given) belongs “inactive”; to `CCOc1ccc(OCC)c(Cl)c1`, “inactive”; to `CCCS(=O)c1ccc2nc(NC(=O)OC)[nH]c2c1` (stereo not given), “inactive”.
The same measure, in the same setting: with `CCOc1ccc(NS(=O)(=O)c2ccc(N)cc2)nn1` the entry was “inactive”.
With `C=CCCC=C`, the Potency result was “inactive”.
For the compound `CCOc1ccc(NC(N)=O)cc1`, the Potency result is “inactive”.
`Cc1cc(NS(=O)(=O)c2ccc(N)cc2)nc(C)n1`: the Potency entry is “inactive”.
With `COc1ccccc1N1CCN(CCCNc2cc(=O)n(C)c(=O)n2C)CC1`, the Potency entry was “inactive”.
The same measure, in the same setting: to `CC(C)OC(C)C` belongs “inactive”.
Regarding `Oc1ccccc1C=NCc1ccccc1`, the Potency result was “inactive”.
On the same count and under the same terms, with `Clc1cccc(-c2cc(Cl)cc(Cl)c2)c1` the entry was “inactive”; with `CC/C=C\CCOC(=O)C(C)C`, “inactive”; with `CCOC(=O)C(Br)c1ccccc1` (stereo not given), “inactive”.
Consider `CCCCC(CC)COC(=O)COc1cc(Cl)c(Cl)cc1Cl` (stereo not given), for which the Potency entry was “inactive”.
In the case of `CCCCN1C[C@H](O)[C@@H](O)[C@H](O)[C@H]1CO`, the Potency entry is “inactive”.
On the same count and under the same terms, with `OCCN1CCN(CCO)CC1` the entry was “inactive”; with `O=C(CC(=O)C(F)(F)F)c1ccccc1`, “inactive”; with `CC(C)NCC(O)COc1ccc(CCOCC2CC2)cc1` (stereo not given), “inactive”.
Still for that read-out and setting: to `CC1(C)C(=O)N(Cl)C(=O)N1Br` belongs “inactive”; to `CC(=O)O[C@H]1CC[C@@]2(C)C(=CC[C@@H]3[C@@H]2CC[C@]2(C)C(C(C)=O)=CC[C@@H]32)C1`, “inactive”; to `CCc1cc2cc(OC)c(OC)cc2c(Cc2ccccc2)n1`, “inactive”.
Still for that read-out and setting: to `CCOC(=O)[C@H](CCc1ccccc1)N[C@@H](C)C(=O)N1Cc2cc(OC)c(OC)cc2C[C@H]1C(=O)O` belongs “inactive”; to `CC(C)=CCC[C@](C)(O)[C@@H]1CC=C(C)CC1`, “inactive”; to `COc1ccc(S(=O)(=O)Nc2nnc(CC(C)C)s2)cc1`, “inactive”.
Turning to `Cc1cccc(C)c1NC(=O)CN1CCCCCC1`, the Potency result was “inactive”.
Still for that read-out and setting: to `C=CC(C)(O)CC/C=C(\C)CCC=C(C)C` (stereo not given) belongs “inactive”.
Regarding `Cc1ccsc1C(=CCCN1CCC[C@@H](C(=O)O)C1)c1sccc1C`, the Potency entry was “inactive”.
Same read-out and setting: with `CCNCCO` the entry was “inactive”.
Same read-out and setting: with `OC[C@H]1O[C@@H](O[C@H]2[C@H](O)[C@@H](O)[C@H](O)O[C@@H]2CO)[C@H](O)[C@@H](O)[C@H]1O` the entry was “inactive”; with `Oc1ccccc1F`, “inactive”.

For the origin of these results see PubChem BioAssay (Tox21).
